Assay outcomes: PubChem BioAssay, several laboratories
CF NFkB block: blocks PAF-induced NF-kB reporter in cystic fibrosis cells | KKLEB NF-kB-GFP reporter, GFP fluorescence overnight | inhibition, % at 5 µM | 0.86% of 360,000 active | AID 588850;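 active = at least 50% inhibition at 5 µM, scaled per plate between neutral and stimulator controls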;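 note: PAF is a Pseudomonas aeruginosa culture filtrate used as stimulus; plate controls were PAF-stimulated DMSO wells for no effect and unstimulated DMSO wells for full effect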
Shn3 inh set2: inhibitors of Schnurri-3 3'UTR reporter in osteoblasts. Clone20 osteoblast Shn3 3'UTR firefly luciferase, 24 h. inhibition, % at 12.5 µM. 0.52% of 360,000 active. AID 588674;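 active = mean inhibition of at least 75% with every replicate also reaching 75%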;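 note: 0% = median of neutral control wells and 100% = pilot-screen positive control compound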
KKLEB tox: reduces viability of KKLEB cystic fibrosis airway cells; 0.36% of 360,000 active; KKLEB CF airway cells viability, ATPlite luminescence, overnight; active compounds read low; cells stimulated with P. aeruginosa culture filtrate; activity change (cytotoxicity), % at 5 µM;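 active = corrected activity change at or below -50% at 5 µM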
HIF-2a inh: HIF-2a inhibition; 786-0 RCC cells HIF-2a reporter, luciferase luminescence, overnight; inhibition, % at 18.8 µM; 0.72% of 360,000 active; AID 624352;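 active = inhibition of the luminescence signal of 40% or more relative to plate controls, in a single-dose primary screen at 18.75 µM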
Peg3 prom inh: reduces Peg3 promoter-driven luciferase expression in HeLa. 1.7% of 360,000 active. HeLa PEG-Prom luciferase reporter, luminescence, overnight. inhibition, % at 20 µM;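 active = inhibition of at least 50% at 20 µM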
EBV LMP1 NFkB: inhibitors of Epstein-Barr LMP1-induced NF-kappaB reporter; LMP1-induced NF-kappaB luciferase reporter cells, luminescence; inhibition, % at 12.5 µM; 0.69% of 350,000 active; in the data active = inhibition above about 41%;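 note: 0% = neutral control wells and 100% = reference inhibitor control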
Mdm2-MdmX confirm: confirmation of inhibitors of human Mdm2/MdmX interaction, set 2; shares compounds with HIF-2a inh; SaOS-2 split-luciferase Mdm2/MdmX complementation, luminescence; inhibition, % at 8 µM; 99% of 740 active;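 active = mean inhibition of the luminescence signal across two replicates at or above 26 percent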
Target sequence (O15151 whole entry, looked up): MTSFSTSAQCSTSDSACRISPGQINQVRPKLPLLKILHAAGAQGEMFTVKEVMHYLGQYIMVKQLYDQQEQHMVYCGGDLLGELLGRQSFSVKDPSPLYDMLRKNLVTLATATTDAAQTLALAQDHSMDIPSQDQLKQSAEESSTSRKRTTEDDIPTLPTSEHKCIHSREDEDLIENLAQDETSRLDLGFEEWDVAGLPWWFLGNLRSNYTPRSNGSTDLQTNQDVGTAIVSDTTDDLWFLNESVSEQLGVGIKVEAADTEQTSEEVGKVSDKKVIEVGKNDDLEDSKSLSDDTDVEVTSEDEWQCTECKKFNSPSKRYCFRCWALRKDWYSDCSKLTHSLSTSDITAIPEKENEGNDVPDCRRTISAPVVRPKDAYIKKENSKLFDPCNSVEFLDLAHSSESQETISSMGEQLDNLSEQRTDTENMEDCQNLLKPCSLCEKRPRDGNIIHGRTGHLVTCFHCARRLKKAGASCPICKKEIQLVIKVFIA
Target sequence (Q00987 whole entry, looked up): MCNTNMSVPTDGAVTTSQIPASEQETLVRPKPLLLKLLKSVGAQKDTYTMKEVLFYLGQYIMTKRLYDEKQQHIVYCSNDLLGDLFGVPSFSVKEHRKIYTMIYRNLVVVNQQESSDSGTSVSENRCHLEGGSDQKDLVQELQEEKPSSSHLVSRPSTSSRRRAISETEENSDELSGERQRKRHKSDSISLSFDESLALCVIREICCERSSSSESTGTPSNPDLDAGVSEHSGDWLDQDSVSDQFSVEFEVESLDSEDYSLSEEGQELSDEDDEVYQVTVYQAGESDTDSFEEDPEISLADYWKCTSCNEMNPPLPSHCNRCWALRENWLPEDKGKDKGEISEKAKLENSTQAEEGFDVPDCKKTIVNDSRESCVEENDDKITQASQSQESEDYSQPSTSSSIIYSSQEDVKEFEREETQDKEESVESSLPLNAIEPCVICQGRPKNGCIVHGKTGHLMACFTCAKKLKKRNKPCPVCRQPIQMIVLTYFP
HIF-2a inh conf: HIF-2a inhibition, single concentration confirmation | inhibition, % at 18.8 µM | shares compounds with HIF-2a inh | 786-0 RCC cells, HIF-2a luciferase reporter luminescence, overnight | 56% of 1,800 active;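 active = mean inhibition across four replicates of at least 40 percent at the single tested concentration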
HIF-1a counter: HIF-1a inhibition counter-screen for HIF-2a hits | shares compounds with HIF-2a inh | MiaPaCa-2 HIF-1a luciferase reporter, desferoxamine, overnight | inhibition, % at 18.8 µM | 72% of 1,800 active | AID 651589;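 active = mean inhibition of the reporter signal across four replicates at the single tested dose of 50% or more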
* marks the source's active call; other numbers are inactive results; ? = inconclusive; nt = not tested or not shown. Sampled rows, rich in hits. Any-hit rate of the full collection: about 2.9%.

SMILES	CF NFkB block	Shn3 inh set2	KKLEB tox	HIF-2a inh	Peg3 prom inh	EBV LMP1 NFkB	HIF-2a inh conf	HIF-1a counter	others
CN(C)c1ccc(C(=S)NCc2ccco2)cc1	-10	2	6	52*	38	-5	-13	-47
Oc1cccc2ccc(Nc3ccccn3)nc12	60*	79	-67*	95*	102*	75*	79*	105*	Mdm2-MdmX confirm=103*
CCOc1ccc(CNC(=O)c2cc3oc4ccccc4c3n2C)cc1	8	-17	-16	-83	-25	22	nt	nt
Nc1ncnc2c1ncn2C1C=C(CO)C(O)C1O (stereo unspecified)	6	43	-19	43*	34	-3	27	81*
Cc1ccc(C)c(S(=O)(=O)Nc2ccc(O)cc2)c1	-3	29	-14	27	20	-7	nt	nt
COc1ccc(-n2cccc2/C=C/[N+](=O)[O-])cc1	-13	32	17	35	1	-4	nt	nt
O=C(OCC(=O)N1CCCc2ccccc21)c1cccc(S(=O)(=O)N2CCOCC2)c1	-12	-1	6	6	-11	3	nt	nt
O=C1Nc2ccc(Br)cc2/C1=C/C(=O)c1ccc2c(c1)OCO2	37	97*	-10	45*	53*	3	-33	95*
CCOc1ccc(C(=O)Nc2nnc(SCC(=O)NCC3CCCO3)s2)cc1 (stereo unspecified)	15	7	-36	55*	21	61*	59*	-1
CN1CC2=Cc3ccccc3OC23Oc2ccccc2C=C3C1	-1	19	-4	92*	69*	-6	20	79*
COCCNC(=O)c1c[nH]c2ccc(S(=O)(=O)N3CCc4ccccc43)cc2c1=O	0	46	15	47*	51*	15	18	93*
CC(=O)c1ccc(-c2ccc(C(=O)Nc3nc(-c4ccccn4)cs3)o2)cc1	-13	37	2	-69	76*	3	nt	nt	Mdm2-MdmX confirm=99*
C/C(=N/Nc1ccc(C(=O)c2c(C)cc3ccccn23)cc1[N+](=O)[O-])c1ccc(O)cc1	34	48	-26	-4	33	-2	nt	nt
O=C(NN=C1CCCCCCC1)c1ccc2ccccc2n1	0	-10	-3	4	-47	-11	nt	nt
OC[C@@H]1CN(Cc2ccccc2)C[C@H](n2cnc3c(NCc4ccc(F)cc4)ncnc32)O1	14	-50	-7	-111	-101	nt	nt	nt
Cc1cc(C(=O)N2CCN(c3ccc(C(F)(F)F)cn3)CC2)c(C)o1	0	18	4	8	2	13	nt	nt
O=C(Nc1cccc(C(=O)O)c1)Nc1ccccc1Cl	2	10	-6	40*	-9	?	32	-65
Cc1ccc(-c2[nH]c3ccccc3c2SCCNC(=O)c2ccc(S(=O)(=O)N3CCOCC3)cc2)cc1	18	57	-8	36*	16	5	-2	49
Cc1sc2nc(C(C)C)nc(SCC(=O)N3c4ccccc4CC3C)c2c1C (stereo unspecified)	8	5	-20	20	11	14	nt	nt
O=C(NC1CCCCCC1)c1ccc([N+](=O)[O-])s1	16	-6	-4	60*	-80	-13	74*	77*
O=C(Nc1sc2c(c1C(=O)O)CCC2)c1ccccc1Cl	-6	7	10	68*	20	-7	97*	-25
CC(C)(C)c1ccc(/C=C/C(=O)NCCCN2CCOCC2)cc1	-8	4	-8	48*	-4	-9	26	30
Cc1c(C(=O)Nc2nonc2-c2ccc(F)cc2)oc2ccc(F)cc12	17	9	-17	-7	39	12	nt	nt	Mdm2-MdmX confirm=90*
CC(C)C(=O)N1CCN(c2ccc(NC(=O)c3ccc([N+](=O)[O-])o3)cc2)CC1	90*	60	-47	89*	112*	-21	54*	98*
COCCNC(=O)C1(C)CCN(Cc2noc(-c3c(C)noc3C)n2)C1 (stereo unspecified)	-22	-13	12	-4	-1	nt	nt	nt
SMILES	CF NFkB block	Shn3 inh set2	KKLEB tox	HIF-2a inh	Peg3 prom inh	EBV LMP1 NFkB	HIF-2a inh conf	HIF-1a counter	others
CCOc1ccc(N2C(=O)CC(Sc3nc(C)cc(C)n3)C2=O)cc1 (stereo unspecified)	8	-2	-5	6	24	1	nt	nt
Cc1ccccc1C(=O)N1CCN(c2ccc(NC(=O)c3ccc([N+](=O)[O-])o3)cc2)CC1	64*	99*	-20	96*	101*	-1	0	100*
CCOc1cccc2sc(N(CCCN(C)C)C(=O)Cc3ccccc3)nc12	-2	-14	6	13	-32	0	nt	nt
Fc1ccc(N/N=C/c2ccc(N3CCOCC3)cc2)c(F)c1	8	-42	4	-245	-194	-39	nt	nt
CCc1ccc(-c2nc(CS(=O)CC(=O)NCc3ccco3)c(C)o2)cc1 (stereo unspecified)	-25	26	16	70*	46	17	22	69*
CC(C)c1nnc(NC(=O)CCc2ccccc2)s1	1	-6	-2	-103	-131	-2	nt	nt
CN=c1scc(-c2cccs2)n1/N=C/c1ccc(O)c(O)c1O	20	73	-32	-91	-136	17	nt	nt
CCn1c2ccccc2c2cc(NC(=O)CSc3nnc(-c4ccc(OC)cc4)n3N)ccc21	12	-1	-13	41*	34	8	3	31
COc1ccc(CN2C(=O)CSCC2(C)C(=O)NCc2ccccc2)cc1 (stereo unspecified)	nt	nt	nt	7	nt	nt	nt	nt
CCOC(=O)C1CCN(C(=O)Nc2ccc3snnc3c2)CC1	-2	-5	4	52*	10	-4	50*	12
CC(C)CC1NC(=O)C(CC(C)C)N(CO)C1=O (stereo unspecified)	9	38	5	1	-11	-3	nt	nt
